Results taken from PubChem BioAssay.

Tested on: not listed separately
Assay: hepatitis C replication reporter changes, two-sided – Huh7 cells, luciferase reporter, HCV replication inhibitor project, primary screen (AID 1109);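 also: huh7 hepatoma cells harbouring a luciferase neomycin HCV replicon reporter; luciferase luminescence as measure of HCV replicon replication; test concentration not given here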
Settings: Huh7 HCV replicon luciferase reporter, 48 h; higher = more signal

Structure (SMILES)	z-score
CC(=O)Nc1ccc([C@H]2[C@H](C)CC[C@H]3C(=O)N4[C@@H](CC[C@@H](C)[C@@H]4c4ccc(NC(C)=O)cc4)C(=O)N32)cc1	-0.288
C=CCN(C(=O)C1N(c2ccc(CCO)cc2)C(=O)C2C(C(=O)O)C3C=CC21O3)C(C)(C)C (stereo not drawn)	0.333
CO[C@H]1COC(=O)[C@H](C)NC(=O)CC=C[C@@H](C)[C@H](NS(=O)(=O)c2ccc(C)cc2)COC(=O)[C@@H](OCc2ccccc2)C=C[C@@H]1C	-0.179
COCCCNC(=O)[C@@]1(Sc2ccc(C)cc2)CC(=O)N(Cc2cc(C(F)(F)F)cc(C(F)(F)F)c2)[C@@H]1c1ccc(CO)cc1I	-1.22
CO[C@H]1COC(=O)CC=C[C@H](C)[C@@H](OC)COC(=O)[C@H](Cc2ccccc2)NC(=O)CC=C[C@@H]1C	-0.74
COCCOC(=O)N1C(=O)[C@@]2(c3cc(C#CCCO)ccc31)[C@H](C(=O)N1CCCCCCC1)[C@H]1C(=O)O[C@H](c3ccccc3)[C@H](c3ccccc3)N1[C@@H]2c1ccc(O)cc1	-1.18
Cc1ccc(N2C(=O)c3ccccc3[C@@H](C(=O)NCc3ccccc3)[C@@H]2c2ccc(CO)cc2)nc1	-0.139
O=C1C2C=CC(C(O)C(c3ccccc3)c3ccccc3)N(Nc3ccc([N+](=O)[O-])cc3)C2C(=O)N1c1ccccc1 (stereo not drawn)	-0.871

Biological target: Left-right determination factor 2 (Homo sapiens) (UniProt O00292)
Sequence (O00292 whole entry, looked up): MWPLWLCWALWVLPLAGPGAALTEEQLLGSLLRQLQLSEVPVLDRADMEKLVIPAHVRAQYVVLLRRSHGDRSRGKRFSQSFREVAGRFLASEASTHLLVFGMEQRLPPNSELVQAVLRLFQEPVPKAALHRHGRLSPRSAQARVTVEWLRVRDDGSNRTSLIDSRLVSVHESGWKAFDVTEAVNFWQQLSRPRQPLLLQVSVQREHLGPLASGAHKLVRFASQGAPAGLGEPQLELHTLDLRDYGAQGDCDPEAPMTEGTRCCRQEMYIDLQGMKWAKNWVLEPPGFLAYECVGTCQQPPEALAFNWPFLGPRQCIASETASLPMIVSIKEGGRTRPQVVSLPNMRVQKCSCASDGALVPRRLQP
Assay: small molecules binding LEFTY2 protein – biochemical, small-molecule microarray, 635 nm fluorescence scan, primary screen (AID 1110)
Settings: higher = more signal

Structure (SMILES)	composite z-score
CO[C@H]1COC(=O)[C@@H](C)COC(=O)[C@H](Cc2ccccc2)NC(=O)CC=C[C@H]1C	0.726
C=CCC(OC(C)=O)[C@@H]1[C@@H](N(Cc2cccc3ccccc23)C(=O)c2ccc(C)cc2)c2cc(OCCCO)ccc2N1C(=O)c1ccc(-c2ccccc2)cc1 (stereo partly drawn)	0.111
CC(C)[C@H]1NC(=O)[C@@]23C(=O)N[C@@H](Cc4ccccc4)C2[C@H](C)[C@@]2(C)O[C@H]2C3/C=C/C/C=C\CNC(=O)[C@H](C)NC1=O (stereo partly drawn)	-0.796
CO[C@H]1COC(=O)[C@@H](Cc2ccccc2)NC(=O)[C@@H](C)COC(=O)CC=C[C@@H]1C	0.831
CN1CCC(CCCO)=CC1C1CC1 (stereo not drawn)	0.637
CC(C)[Si]1(C(C)C)OCc2cc(C3CC3)nc(-c3ccccc3)c21	-0.231
O=C1c2ccccc2[C@](Cc2ccccc2I)(C(=O)O)[C@H](c2ccc(CO)cc2)N1C1CCCCC1	0.15
C[C@@H]1NC(=O)CC=C[C@@H](C)[C@@H]2C=C[C@H](O)[C@@H](COC(=O)[C@H](C)NC(=O)CC=C[C@@H](C)[C@@H]3C=C[C@H](O)[C@@H](COC1=O)O3)O2	0.0183
C=CCc1cccc([C@@H]2[C@@H](C)CC[C@H]3C(=O)N4[C@H](c5cccc(CC=C)c5)[C@@H](C)CC[C@H]4C(=O)N23)c1	1.09
C=CC[C@@]12N=C(c3ccc(OCCCO)cc3)O[C@@H]1c1ccccc1CN(Cc1ccccc1)C2=O	-0.397
COc1ccc([C@H]2C[C@H]3C(Br)=C[C@]2(OC)C(=O)[C@]32CO2)cc1	0.219
C=CCOC(=O)[C@@H]1[C@H]2C(=O)O[C@H](c3ccccc3)[C@H](c3ccccc3)N2[C@H](c2ccc(OCCOC(=O)[C@H]3C[C@H]4C(=O)N5CCC[C@H]5C(=O)N4[C@H]3c3ccc(O)cc3)cc2)[C@@]12C(=O)Nc1ccccc12	0.382
CC(=O)NCCCC[C@@H]1NC(=O)[C@@H]2C[C@H](C(=O)NCc3ccc(F)cc3)[C@H](c3cccc(OCCO)c3)N2C1=O	-0.0566
O=C(CS)NCCCCCNC(=O)[C@H]1C[C@H]2C(=O)N3CCC[C@H]3C(=O)N2[C@H]1c1ccc(O)cc1	0.679
C=C(COC)/C(=C/C[C@H](OC(C)=O)c1ccc(OCCO)cc1)c1cnc2ccccc2c1	0.523
COc1cc([C@@H]2N[C@H](C(=O)O)Cc3c2[nH]c2ccccc32)cc(OC)c1OC	0.649
C=CC[C@@]1(C(=O)N2CCOCC2)N=C(c2ccc(OCCCO)cc2)O[C@@H]1c1ccccc1	-0.464
COCCOC(=O)N1C(=O)[C@@]2(c3cc(C#CC4=CCCCC4)ccc31)[C@H](c1ccc(O)cc1)N1[C@H](c3ccccc3)[C@H](c3ccccc3)OC(=O)[C@H]1[C@@H]2C(=O)N1CCCCCCC1	0.8
COCCOC(=O)N1C(=O)[C@@]2(c3cc(C#CC4=CCCCC4)ccc31)[C@H](C(=O)NC[C@H](O)c1ccccc1)[C@H]1C(=O)O[C@H](c3ccccc3)[C@H](c3ccccc3)N1[C@@H]2c1ccccc1OCCO	0.394
C=CC[C@]1(C(=O)NCC(O)CO)N=C(c2ccc(OCCCO)cc2)O[C@H]1c1ccccc1 (stereo partly drawn)	-0.418
